Experimental data taken from PubChem BioAssay (NCI).
About 79,000 compounds went through this panel and 15% of them were active in at least one assay; those are over-represented in the sample as a whole. Active and inactive are the calls of the source. No stated cut-off is given here; in the data, active means growth inhibition above about 70%; inactive means the rest.

Assays:
[1] = NCI Yeast Anticancer Drug Screen. Data for the rad50 strain (AID 155);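 further: 0% = growth of vehicle-only cultures of the same strain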; settings: S. cerevisiae rad50 strain growth inhibition; at 50.0 µM; hits give high values
Outline: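 Readout: growth inhibition relative to vehicle-treated cultures. Compound exposure was carried out in a genetically defined yeast strain deficient in DNA damage repair.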

[2] = NCI Yeast Anticancer Drug Screen. Data for the mec2-1 strain (AID 157); settings: S. cerevisiae mec2-1 strain, at 50.0 µM, hits give high values
Outline: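 Strain: mec2-1 (DNA repair/cell cycle alteration). Compound exposure, then growth measured; inhibition expressed relative to vehicle.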

[3] = NCI Yeast Anticancer Drug Screen. Data for the sgs1 mgt1 strain (AID 161);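 further: 0% = growth of cultures given vehicle only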; settings: S. cerevisiae sgs1 mgt1 strain, at 50.0 µM, hits give high values
Outline: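 Inhibition of yeast growth, normalised to vehicle-treated controls, is reported for a strain bearing genetic alterations in DNA damage repair.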

[4] = NCI Yeast Anticancer Drug Screen. Data for the cln2 rad14 strain (AID 165);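 further: 0% = growth equal to vehicle treated cultures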; settings: S. cerevisiae cln2 rad14 strain, at 50.0 µM, hits give high values
Outline: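 Compounds are applied to the cln2 rad14 yeast strain, and growth is then compared with that of vehicle-treated cultures to give inhibition.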

[5] = NCI Yeast Anticancer Drug Screen. Data for the bub3 strain (AID 167); settings: S. cerevisiae bub3 mutant strain, at 50.0 µM, hits give high values
Outline: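 Readout: yeast growth inhibition, expressed relative to vehicle-only wells. The test organism is a mutant strain from a panel with lesions in DNA repair or checkpoint genes.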

[6] = NCI Yeast Anticancer Drug Screen. Data for the mlh1 rad18 strain (AID 175); settings: S. cerevisiae mlh1 rad18 strain growth inhibition; at 50.0 µM; hits give high values
Outline: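 Read-out is yeast growth inhibition, calculated against vehicle-only controls. The compound was applied to a strain engineered with DNA damage repair alterations.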

Measured: growth inhibition

Cc1nnc2sc(Cl)nn12
inactive: [1] 26.9% | [2] 48.8% | [3] 48.1% | [4] 17.7% | [5] 12.9% | [6] 22.8%

Cc1ccc([N+](=O)[O-])cc1NC(=O)Nc1cccc(Cl)c1Cl
inactive: [1] 3.55% | [2] 2.95% | [3] 9.8% | [4] 9% | [5] 18.1% | [6] 11.1%

O=C(OCC1CCCO1)c1ccccc1 (centres undefined)
inactive: [1] 8.4% | [2] 13.2% | [3] -15.3% | [4] -18.4% | [5] -8.75% | [6] -11%

COc1ccc(NC(=S)NN=C(C)c2cccc(C(C)=NNC(=S)Nc3ccc(OC)cc3)n2)cc1
inactive: [1] -26.1% | [2] -23.1% | [3] 5.15% | [4] -15.7% | [5] -14.3% | [6] 1.95%

COCOc1ccc(C=O)cc1
inactive: [1] 9.75% | [2] 13.1% | [3] -14.3% | [4] -4.6% | [5] -14.1% | [6] -5.65%

CCCCC(CC)CC#N (centres undefined)
inactive: [1] 6.15% | [2] -20.1% | [3] 21.1% | [4] 6.05% | [5] -4.35% | [6] 10.7%

COc1cc(C2=N/C(=C\c3cccc([N+](=O)[O-])c3)C(=O)O2)cc(OC)c1OC
inactive: [1] -0.45% | [2] -7.25% | [3] 11.6% | [4] -8.05% | [5] -0.2% | [6] -22.5%

C/C(Cl)=C/CC1(C)CCCC(C)(C)CC1=O (centres undefined)
inactive: [1] 6.4% | [2] 7.4% | [3] 1.5% | [4] 2.05% | [5] 1.85% | [6] -10.3%

COc1ccc2c(c1)c(=O)c1ccccc1n2/C=C/C(=O)O
inactive: [1] -6% | [2] -14.8% | [3] -8.9% | [4] 3.75% | [5] -3.05% | [6] 2.25%

CCC(c1ccc(O)cc1)c1cc2c(cc1OCCO)OCO2 (centres undefined)
inactive: [1] -15.7% | [2] -9.25% | [3] -5.7% | [4] -11.2% | [5] -7.9% | [6] -5.3%

COc1ccc2c(c1)c1c3c(ccc4ncn2c43)N(CCN(C)C)CCN=1
inactive: [1] -27.1% | [2] -26.1% | [3] -9.25% | [4] -6.3% | [5] 1.4% | [6] -37.6%

COc1ccc(C(O)c2ccccc2C(=O)Nc2ccccc2)cc1 (centres undefined)
inactive: [1] -4.95% | [2] -9.7% | [3] -18.2% | [4] -21.9% | [5] -3.35% | [6] -3.9%

Nc1ncc([N+](=O)[O-])c(=O)[nH]1
inactive: [1] -29.9% | [2] -14.2% | [3] -1.35% | [4] -4.25% | [5] 0.55% | [6] 26.9%

Cn1nc(-c2ccccc2)c(N=[N+]=[N-])cc1=O
inactive: [1] -18.1% | [2] 14.6% | [3] -41.3% | [4] -11.9% | [5] -10.9% | [6] -34.6%

CC(C)(C)OC(=O)NCS(=O)(=O)N(Cc1ccccc1)Cc1ccccc1
inactive: [3] 51.7%
active: [1] 91.8% | [2] 89% | [4] 82.6% | [5] 79.4% | [6] 89.7%

CC(C)c1ccccc1NC(=O)C(=O)Cc1nc2ccccc2s1
inactive: [1] 23.2% | [2] 7.2% | [3] 19.7% | [4] -36.1% | [5] 38.3% | [6] 51.4%

CC(=O)CCc1ccccc1
inactive: [1] 5.6% | [2] -7.8% | [3] -0.9% | [4] -23% | [5] -1.75% | [6] 1.9%

CSc1ccc(C(N)=O)cn1
inactive: [1] -1.2% | [2] -12.2% | [3] -7.05% | [4] -36% | [5] -22.1% | [6] 1.15%

O=c1cnn2c(n1)sc1ccc3ccccc3c12
inactive: [1] -11.8% | [2] -0.9% | [3] -15.4% | [4] 0.65% | [5] 26.5% | [6] 40.4%

C=CCC1=C(C)C(OC(=O)/C=C/c2ccco2)CC1=O (centres undefined)
inactive: [1] 10.3% | [2] -5.2% | [3] 8.6% | [4] -5.5% | [5] 30.3% | [6] -0.2%

CCCCC1=CC1(C#N)[N+](=O)[O-] (centres undefined)
inactive: [1] 33.4% | [2] 11.5% | [3] 20.5% | [4] 21.6% | [5] 17.3% | [6] 27.8%

CCOC(=O)C12CCCCC1=CC1(CC2)SCCS1 (centres undefined)
inactive: [1] -0.45% | [2] -9.95% | [3] -30.5% | [4] -1.35% | [5] 4.55% | [6] -15.6%

CC1(c2nc3ccccc3s2)CCCO1 (centres undefined)
inactive: [1] -6.1% | [2] 23.8% | [3] 7.6% | [4] -13.7% | [5] 7.55% | [6] 8.4%

ON(C=Nc1ccccc1)c1ccccc1
inactive: [1] 17% | [2] 19.1% | [3] 6.35% | [4] -11.5% | [5] -3.25% | [6] 7.05%

O=C(O)c1ccnc2c(S(=O)(=O)O)cccc12
inactive: [1] 14.7% | [2] -2.05% | [3] -0.95% | [4] -35.5% | [5] 3.25% | [6] 12.4%

COC(=O)C(C(C)C(C)[N+](=O)[O-])=P(c1ccccc1)(c1ccccc1)c1ccccc1 (centres undefined)
inactive: [1] 41.7% | [2] 3.4% | [3] 29.5% | [4] 11.2% | [5] -4.95% | [6] 10.8%

O=C(O)CCCC#CCCCC(=O)O
inactive: [1] 10.4% | [2] 4.5% | [3] 2% | [4] 17.3% | [5] 25.8% | [6] -13.7%

O=C1NC2Cc3ccccc3C(C2)O1 (centres undefined)
inactive: [1] 2.8% | [2] -0.9% | [3] 1.85% | [4] -1.95% | [5] 15.9% | [6] 11.8%

Cn1nnc2c(C(N)=O)ncn2c1=O
inactive: [1] -11.4% | [2] -18.5% | [3] -28.5% | [4] -25.2% | [5] -26.6% | [6] -77%

O=C1NN2CCCN=C2c2ncccc21
inactive: [1] 15.2% | [2] 2.1% | [3] 8.1% | [4] 17.1% | [5] 2.7% | [6] 20.8%

CCOC(OCC)c1ccccc1C
inactive: [1] 27.9% | [2] 9.3% | [3] 8.25% | [4] -36.5% | [5] 15.2% | [6] 20.4%

Cc1ccc2c(c1)NC(c1ccc(C(=O)O)cc1)c1cccn1-2 (centres undefined)
inactive: [1] 29.7% | [2] 8.95% | [3] 0.45% | [4] 7.7% | [5] 19.3% | [6] 23.2%

C[S+](C)CCS(=O)(=O)[O-]
inactive: [1] 10.3% | [2] -6.45% | [3] -2.1% | [4] -30.4% | [5] 4.95% | [6] -13.2%

CCCCCCCC/C=C\CCCCCCCC(=O)OCCN(CCOC(=O)CCCCCCC/C=C\CCCCCCCC)C(=O)c1ccccc1
inactive: [1] -12.9% | [2] -1.2% | [3] -17.9% | [4] -20.2% | [5] -9.9% | [6] -2.65%

CC(C)c1nc2c(c(=O)o1)CCS2
inactive: [1] -5.5% | [2] -5.75% | [3] -7.9% | [4] -8.1% | [5] -1.4% | [6] -11.9%

COc1ccc(-c2oc(/C=N/NC(N)=S)c([N+](=O)[O-])c2-c2ccc(OC)c(OC)c2)cc1OC
inactive: [1] 44.6% | [2] 22.8% | [3] 44% | [4] 24.4% | [5] 28.9% | [6] 34.6%

CC(=O)Nc1ccccc1N
inactive: [1] 15.4% | [2] 14.9% | [3] -2.85% | [4] 4.6% | [5] -14.3% | [6] 14.5%

CSC(SC)=C(C(=O)c1ccc(Cl)cc1)n1c(=O)sc2cc(Br)ccc21
inactive: [1] -19% | [2] 2.45% | [3] 6.25% | [4] 0.25% | [5] 12.8% | [6] -20.4%

CN1C/C(=C\c2ccccc2)C2=NN(C(N)=S)[C@H](c3ccccc3)[C@@H]2C1
inactive: [1] 3.5% | [2] -18.1% | [3] -5.85% | [4] 10.9% | [5] -19.8% | [6] -16.9%
